Experimental data from PubChem BioAssay (NCATS).
Results filed as inconclusive are left out. Calls of active or inactive are those of the source. Calls come from the whole dose curve; as a rule, active = well fitted cell-killing curve with a large enough effect; inconclusive = small, poorly fitted or top-dose-only effect, or effect the other way; inactive = flat fitted curve, though single readings scatter.

Experiments:
Assay in all cases: Primary qHTS to identify gynecologic anti-cancer compounds using libraries of approved drugs and bioactive compounds (AID 1345084); note: nearly all actives have a fitted effect of over 55% in size
Settings in all cases: Gynecologic cancer cell panel viability, ATPlite luminescence, 48 h; series mostly up to 57.5 µM
[1] = system: JEG-3
Outline: (§1)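 Five-concentration response, 48 h; readout is ATP-driven luciferase luminescence.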

[2] = system: OV90
Outline: as §1

[3] = system: PA-1
Outline: as §1

[4] = system: SKOV3
Outline: as §1

[5] = system: Tov-21-G
Outline: as §1

[6] = system: Tov112D
Outline: as §1
% is set by controls: 0 for no effect and ±100 for the full control effect.

C/C(=C\CCC(C(=O)O)C1CCC2(C)C3=C(CCC12C)C1(C)CCC(=O)C(C)(C)C1CC3)C(=O)O (stereo not drawn)
inactive: Potency [1] | Potency [2] | Potency [3] | Potency [4] | Potency [5] | Potency [6]

COc1ccc(C)c2sc(NC(=O)c3ccncc3)nc12
inactive: Potency [1] | Potency [2] | Potency [3] | Potency [4] | Potency [5] | Potency [6]

CC(c1c[nH]c2ccccc12)C(O)C(=O)O (stereo not drawn)
inactive: Potency [1] | Potency [2] | Potency [3] | Potency [4] | Potency [5] | Potency [6]

CN1CC[C@@H](NC(=O)Nc2ccc(C#N)cc2)C[C@@H]1c1nc2ccccc2[nH]1
inactive: Potency [1] | Potency [2] | Potency [3] | Potency [4] | Potency [5] | Potency [6]

CC1=C2C3OC(=O)C(C)C3(O)CCC2(C)CCC1=O (stereo not drawn)
inactive: Potency [1] | Potency [2] | Potency [3] | Potency [4] | Potency [5] | Potency [6]

CC1=C2C(=O)C=C(CO)[C@@H]2[C@H]2OC(=O)[C@H](C)[C@@H]2[C@@H](O)C1
inactive: Potency [1] | Potency [2] | Potency [3] | Potency [4] | Potency [5] | Potency [6]

C[C@H]1[C@H](C)CC[C@]2(C(=O)O[C@@H]3O[C@H](CO)[C@@H](O)[C@H](O)[C@H]3O)CC[C@]3(C(=O)O)C(=CCC4[C@@]5(C)CC[C@H](O[C@@H]6O[C@H](CO)[C@@H](O)[C@H](O)[C@H]6O)C(C)(C)C5CC[C@]43C)[C@H]12 (stereo partly drawn)
inactive: activity change, negative = cytotoxicity [1] 1.79% [at 11.6 µM] | activity change, negative = cytotoxicity [2] -4.18% [at 11.6 µM] | activity change, negative = cytotoxicity [3] 5.91% [at 11.6 µM] | activity change, negative = cytotoxicity [4] 23.4% [at 11.6 µM] | activity change, negative = cytotoxicity [5] -3.54% [at 11.6 µM] | activity change, negative = cytotoxicity [6] 2.01% [at 11.6 µM]

CC(C)CC1(C(=O)OCc2ccc(O[C@@H]3O[C@H](CO)[C@@H](O)[C@H](O)[C@H]3O)cc2)CC(=O)OC(C(=O)O)CC(=O)OCC2OC(O1)C(OC(=O)/C=C/c1ccc(O)cc1)C(O)C2O (stereo partly drawn)
inactive: activity change, negative = cytotoxicity [1] 1.44% [at 11.6 µM] | activity change, negative = cytotoxicity [2] -14.4% [at 11.6 µM] | activity change, negative = cytotoxicity [3] -8.97% [at 11.6 µM] | activity change, negative = cytotoxicity [4] -14.9% [at 11.6 µM] | activity change, negative = cytotoxicity [5] -1.82% [at 11.6 µM] | activity change, negative = cytotoxicity [6] 0.377% [at 11.6 µM]

C#Cc1cnc2[nH]c(=O)n(C(CC)CC)c2n1
inactive: Potency [1] | Potency [2] | Potency [3] | Potency [4] | Potency [5] | Potency [6]

C=C1CC23CCC4[C@@](C)(CCC[C@@]4(C)C(=O)O)C2CCC1C3 (stereo partly drawn)
inactive: Potency [1] | Potency [2] | Potency [3] | Potency [4] | Potency [5] | Potency [6]

CC(/C=C/C1(O)C2(C)COC1(C)CC(=O)C2)O[C@@H]1O[C@H](CO)[C@@H](O)[C@H](O)[C@H]1O (stereo partly drawn)
inactive: Potency [1] | Potency [2] | Potency [3] | Potency [4] | Potency [5] | Potency [6]

C[C@]12CCC[C@](C)(C(=O)O)C1CCC13C=C(CO)C(CCC12)C3 (stereo partly drawn)
inactive: Potency [1] | Potency [2] | Potency [3] | Potency [4] | Potency [5] | Potency [6]

COC1=Cc2c(nc3n(c2=O)C(C)C(=O)NC3(O)C(C)C)OC=C1 (stereo not drawn)
inactive: Potency [1] | Potency [2] | Potency [3] | Potency [4] | Potency [5] | Potency [6]

CC1CCC(=O)CC(O)C(O)CC(=O)O1 (stereo not drawn)
inactive: Potency [1] | Potency [2] | Potency [3] | Potency [4] | Potency [5] | Potency [6]

C=C1C(OC(C)=O)C(=O)C2C(C)(C)C(OC(C)=O)CCC2(C)C1CC(OC(C)=O)/C(C)=C/COC(C)=O (stereo not drawn)
inactive: Potency [1] | Potency [2] | Potency [3] | Potency [4] | Potency [5] | Potency [6]

CC(C)(O)c1ccc2c(c1)C(=O)CC1[C@](C)(CO)CCC[C@]21C (stereo partly drawn)
inactive: Potency [1] | Potency [2] | Potency [3] | Potency [4] | Potency [5] | Potency [6]

C/C=C/C=C/C=C/C(=O)O[C@@H]1C=C(CO)C(O)(C(=O)O)[C@@]2(C)CCCC(C)(C)[C@H]12 (stereo partly drawn)
inactive: Potency [1] | Potency [2] | Potency [3] | Potency [4] | Potency [5] | Potency [6]

CC(=O)OCCC(C)CCC1C(C)(O)CCC2C(C)(C)CCCC21C (stereo not drawn)
inactive: Potency [1] | Potency [2] | Potency [3] | Potency [4] | Potency [5] | Potency [6]

CC1CCC2C(C)(C)CC(C)(CO)C2(O)C1C(=O)O (stereo not drawn)
inactive: Potency [1] | Potency [2] | Potency [3] | Potency [4] | Potency [5] | Potency [6]

CCNC(=O)[C@@H]1CCCN1C(=O)[C@H](CCCN=C(N)N)NC(=O)[C@H](CC(C)C)NC(=O)[C@@H](C)NC(=O)[C@H](Cc1ccc(O)cc1)NC(=O)[C@H](CO)NC(=O)[C@H](Cc1c[nH]c2ccccc12)NC(=O)[C@H](Cc1cnc[nH]1)NC(=O)[C@@H]1CCC(=O)N1
inactive: Potency [1] | Potency [2] | Potency [3] | Potency [4] | Potency [5] | Potency [6]

CC1(CO)CC[C@]2(C(=O)O[C@@H]3O[C@H](CO)[C@@H](O)[C@H](O)[C@H]3O)CC[C@]3(C)C(=CCC4[C@@]5(C)CC[C@H](O[C@@H]6O[C@H](C(=O)O)[C@@H](O)[C@H](O)[C@H]6O)C(C)(C)C5CC[C@]43C)C2C1 (stereo partly drawn)
inactive: activity change, negative = cytotoxicity [1] 10.8% [at 11.6 µM] | activity change, negative = cytotoxicity [2] 2.36% [at 11.6 µM] | activity change, negative = cytotoxicity [3] 28.3% [at 11.6 µM] | activity change, negative = cytotoxicity [4] 13% [at 11.6 µM] | activity change, negative = cytotoxicity [5] 6.77% [at 11.6 µM] | activity change, negative = cytotoxicity [6] 9.6% [at 11.6 µM]

CC(=O)OC[C@@]12[C@@H](OC(C)=O)C[C@@H](C)[C@](C)([C@@H]3C[C@H]4C=CO[C@H]4O3)[C@H]1CCC[C@]21CO1
inactive: Potency [1] | Potency [2] | Potency [3] | Potency [4] | Potency [5] | Potency [6]

COC1=CC(=O)C[C@@H](C)[C@]12Oc1cc(OC)cc(OC)c1C2=O
inactive: Potency [1] | Potency [2] | Potency [3] | Potency [4] | Potency [5] | Potency [6]

c1ccc(Cc2ncc3c(n2)CCNCC3)cc1
inactive: Potency [1] | Potency [2] | Potency [3] | Potency [4] | Potency [5] | Potency [6]

COc1cc(/C=C/C(=O)OC2CC3CCC2(C)C3(C)C)ccc1O (stereo not drawn)
inactive: Potency [1] | Potency [2] | Potency [3] | Potency [4] | Potency [5] | Potency [6]

CC(O)C(O)/C=C/C=C/C(=O)O[C@@H]1C=C2COC(=O)[C@]2(O)[C@@]2(C)CCCC(C)(C)C12 (stereo partly drawn)
inactive: Potency [1] | Potency [2] | Potency [3] | Potency [4] | Potency [5] | Potency [6]

CC(C#N)C(C)O[C@@H]1O[C@H](CO)[C@@H](O)[C@H](O)[C@H]1O (stereo partly drawn)
inactive: Potency [1] | Potency [2] | Potency [3] | Potency [4] | Potency [5] | Potency [6]

CC1C/C=C/C=C\CCCCC(O)C/C=C/C(=O)O1 (stereo not drawn)
inactive: Potency [1] | Potency [2] | Potency [3] | Potency [4] | Potency [5] | Potency [6]

CC(C)C1=CC2=CCC3[C@](C)(CCC[C@@]3(C)C(=O)O)C2CC1=O (stereo partly drawn)
inactive: Potency [1] | Potency [2] | Potency [3] | Potency [4] | Potency [5] | Potency [6]

CC(=O)OC[C@]1(O)[C@H]2[C@H](OC(=O)CC(C)C)OC=C(CO[C@@H]3O[C@H](CO)[C@@H](O)[C@H](O)[C@H]3O)[C@H]2C[C@@H]1O
inactive: Potency [1] | Potency [2] | Potency [3] | Potency [4] | Potency [5] | Potency [6]

C[C@@H]1O[C@@H](O[C@@H]2[C@@H](O)[C@@H](O)[C@H](O[C@@H]3[C@@H](O)[C@@H](O[C@]4(CO)O[C@H](CO)[C@@H](O)[C@@H]4OC(=O)/C=C/c4ccc(O)cc4)O[C@H](CO)[C@H]3OC(=O)/C=C/c3ccc(O)cc3)O[C@H]2C)[C@H](O)[C@H](O)[C@H]1O
inactive: activity change, negative = cytotoxicity [1] -6.75% [at 11.6 µM] | activity change, negative = cytotoxicity [2] 7.74% [at 11.6 µM] | activity change, negative = cytotoxicity [3] -5.64% [at 11.6 µM] | activity change, negative = cytotoxicity [4] -21.8% [at 11.6 µM] | activity change, negative = cytotoxicity [5] -2.88% [at 11.6 µM] | activity change, negative = cytotoxicity [6] -1.04% [at 11.6 µM]

COc1cccc(-n2nc(C(=O)O)cc2-c2ccc(C3CCCCC3)c(Cl)c2)c1
inactive: Potency [1] | Potency [2] | Potency [3] | Potency [4] | Potency [5] | Potency [6]

CC(=O)N1CCN(NC(=O)c2ccc(F)cc2)CC1
inactive: Potency [1] | Potency [2] | Potency [3] | Potency [4] | Potency [5] | Potency [6]

COc1cc(C/C(=C/NC(C)=O)N(CC(=O)Cc2ccccc2)C(C)=O)cc2c1OCO2
inactive: Potency [1] | Potency [2] | Potency [3] | Potency [4] | Potency [5] | Potency [6]

CC(C)C1=CCC(C)(O)C(OC2OC(CO)C(O)C(O)C2O)C1 (stereo not drawn)
inactive: Potency [1] | Potency [2] | Potency [3] | Potency [4] | Potency [5] | Potency [6]

C=C1CC2[C@]3(C)C(=C(O)C(=O)[C@@]2(C)[C@]2(C(=O)OC)C(=O)C(C)OC(=O)[C@@]12C)C(C)(C)C(=O)CC3O (stereo partly drawn)
inactive: Potency [1] | Potency [2] | Potency [3] | Potency [4] | Potency [5] | Potency [6]

CCOc1nc2cccc(C(=O)OCc3oc(=O)oc3C)c2n1Cc1ccc(-c2ccccc2-c2noc(O)n2)cc1
inactive: Potency [1] | Potency [2] | Potency [3] | Potency [4] | Potency [5] | Potency [6]

COc1cc(C2Oc3c(OC)cc(/C=C/C(=O)OC[C@H]4O[C@@H](OC(C)(C)C(=O)O)[C@H](O)[C@@H](O)[C@@H]4O)cc3C2CO)ccc1O (stereo partly drawn)
inactive: Potency [1] | Potency [2] | Potency [3] | Potency [4] | Potency [5] | Potency [6]
